Beta apoptosis: beta cell apoptosis inhibition; INS-1E cytokine-induced death, ATP luminescence, 48 h; percent of positive-control rescue, neutral wells zero; protection from apoptosis, % (concentration not given with the values); 0.8% of 300,000 active;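 active = Every replicate reaches about 75%, or at least half do and their mean reaches it too, limit read from the data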;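 also: higher means more ATP so stronger rescue from cytokine killing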
SKKanGAS inh: SKKanGAS growth inhibition. inhibition, % at 7.5 µM. S. pyogenes SKKanGAS, kanamycin growth, BacTiter-Glo, 6 h. 1.3% of 300,000 active. AID 1662;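 active = mean replicate score, as percent of positive control median, at least 50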;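 also: strain carries kanamycin resistance gene driven by streptokinase promoter and grows in 40 µg/ml kanamycin; loss of luminescence reflects streptokinase promoter inhibition or plain growth inhibition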
MPTP inh: blocks calcium-induced mitochondrial swelling; isolated mouse mitochondria, Ca2+ swelling absorbance, 30 min; inhibition, % at 10 µM; 1.4% of 360,000 active; AID 602449;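 active = inhibition of 50% or more, scaled per plate between neutral and stimulator controls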
CSC inhib: blocks cancer stem cells; cancer stem cell-like cells viability, luminescence; inhibition, % at 7.5 µM; 1.1% of 300,000 active; in the data active = inhibition above about 75%; tested in HMLE shEcad cells
NR3A LBD binder: modulators (binders) of human NR3A ligand-binding domain | NR3A LBD differential scanning fluorimetry, Tm shift; 0% = protein alone, 100% = glycine-bound protein | Tm shift relative to glycine control, % at 25 µM | 2.5% of 340,000 active | AID 1259313;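 active = melting temperature shift of at least 10% of the positive control shift, at one fixed dose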
Mdm2-MdmX inh: disrupts the human Mdm2-MdmX interaction; SaOS-2 split-luciferase Mdm2/MdmX complementation, luminescence; AID 485346; O15151+Q00987; inhibition, % at 8 µM; 3% of 330,000 active;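 active = inhibition of at least 50% at 8 µM in the primary screen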
Target sequence (O15151 whole entry, looked up): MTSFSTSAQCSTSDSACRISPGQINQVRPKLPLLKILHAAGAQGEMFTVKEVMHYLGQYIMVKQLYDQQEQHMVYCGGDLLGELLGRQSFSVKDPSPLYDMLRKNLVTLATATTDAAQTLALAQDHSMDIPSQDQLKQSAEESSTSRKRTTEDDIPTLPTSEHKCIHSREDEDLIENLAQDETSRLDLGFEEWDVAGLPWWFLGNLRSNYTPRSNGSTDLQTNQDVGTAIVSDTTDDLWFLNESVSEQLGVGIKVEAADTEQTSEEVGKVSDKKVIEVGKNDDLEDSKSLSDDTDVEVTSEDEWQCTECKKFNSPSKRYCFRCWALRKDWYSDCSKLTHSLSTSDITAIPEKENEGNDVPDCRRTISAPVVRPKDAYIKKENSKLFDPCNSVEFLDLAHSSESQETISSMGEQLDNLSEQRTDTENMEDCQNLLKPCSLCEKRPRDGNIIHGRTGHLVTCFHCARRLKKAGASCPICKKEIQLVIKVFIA
Target sequence (Q00987 whole entry, looked up): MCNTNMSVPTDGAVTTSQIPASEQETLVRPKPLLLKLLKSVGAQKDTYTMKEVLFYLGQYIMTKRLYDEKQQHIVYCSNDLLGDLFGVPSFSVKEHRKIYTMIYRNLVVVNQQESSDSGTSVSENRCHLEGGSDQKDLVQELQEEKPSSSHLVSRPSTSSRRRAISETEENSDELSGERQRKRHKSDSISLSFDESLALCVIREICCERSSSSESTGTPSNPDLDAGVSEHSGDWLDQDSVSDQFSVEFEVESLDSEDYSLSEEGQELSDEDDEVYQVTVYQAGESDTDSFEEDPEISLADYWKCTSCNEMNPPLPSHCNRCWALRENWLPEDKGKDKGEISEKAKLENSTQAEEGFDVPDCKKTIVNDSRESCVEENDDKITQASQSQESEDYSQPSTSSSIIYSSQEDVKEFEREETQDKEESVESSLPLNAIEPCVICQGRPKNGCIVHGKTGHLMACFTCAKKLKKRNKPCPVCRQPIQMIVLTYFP
Mdm2 MdmX conf: human Mdm2/MdmX binding inhibition, confirmed | shares compounds with Mdm2-MdmX inh | luminescent assay | inhibition, % at 8 µM | 55% of 10,000 active | AID 489028; in the data active = inhibition above about 40%
FLuc counter: inhibits full-length luciferase, flagging false Mdm2/MdmX hits | inhibition, % at 8 µM | 77% of 6,200 active | SaOS-2 full-length luciferase counterscreen, luminescence | shares compounds with Mdm2-MdmX inh | AID 504607;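 active = mean inhibition at 8 µM reaching about 37%, which flags the compound as non-specific, limit read from the data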;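 also: p53-null SaOS-2 cells with luciferase driven by a doxycycline-inducible promoter; compound on cells about two nights before reading with doxycycline added after day one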
Numbers stand for hits; i = inactive; nt = no result given. Only some compounds are listed: those with a hit (about 6.9% of all), similar ones and a draw of the others.

SMILES	Beta apoptosis	SKKanGAS inh	MPTP inh	CSC inhib	NR3A LBD binder	Mdm2-MdmX inh	Mdm2 MdmX conf	FLuc counter
COc1ccc(OCc2nnc(SCC(=O)Nc3ccc(C)cc3)o2)cc1	i	i	i	i	i	i	nt	nt
CCN(CC)CC(=O)Nc1ccc(-c2nc3cc(NC(=O)CN(CC)CC)ccc3o2)cc1	i	i	i	i	i	54.8	41.0	73.6
Cc1noc(C)c1NC(=O)Nc1ccc2c(c1)C(=O)N([C@H](C)CO)C[C@H](C)[C@@H](CN(C)C(=O)NC1CCCCC1)O2	i	nt	i	i	i	i	nt	nt
O=C(CCl)Nc1cc(-c2ccccc2)nn1-c1ccccc1	i	i	i	i	i	83.8	62.0	i
Cc1ccccc1NS(=O)(=O)c1ccc(C(=O)N2CCCC(C(F)(F)F)C2)cc1 (stereo not given)	nt	i	i	i	i	i	nt	nt
CCN(CC)c1nc(C#N)cc(-c2ccc(OC)cc2)n1	i	i	i	i	i	53.8	65.0	47.0
Cc1nc2ccc(C(=O)Nc3cccc(OCC(=O)N(C)C)c3)cn2c1N(C)CC1CCCCC1	nt	nt	i	nt	nt	nt	nt	nt
CNC(=O)COc1coc(CN2CCN(c3ccccc3OC)CC2)cc1=O	nt	i	i	i	i	i	nt	nt
COc1cc(/C=C/C(=O)N2C(=O)c3cccc(N)c3C2=O)cc(OC)c1OC	i	i	i	nt	i	71.1	58.1	79.1
CCOc1ccc(N(CC(=O)NC2CCCCC2)C(=O)CSc2nnc(COc3ccccc3)o2)cc1	i	i	i	i	i	55	i	nt
CC1C/C(=C/c2ccccn2)C(=O)/C(=C/c2ccccn2)C1 (stereo not given)	i	i	i	i	i	98	100	51
CCCN(CC1CC1)C(=O)CSc1ncnc2sccc12	i	i	i	i	i	i	nt	nt
C=CCN(c1ccccc1OC)S(=O)(=O)c1cccc(C(=O)OCC(=O)N2CCOCC2)c1	i	nt	i	i	i	i	nt	nt
CC(=O)Nc1cccc(C(=O)/C=C/c2ccc(Br)cc2)c1	i	i	i	126.7	i	96.6	73.8	53.0
Cc1cccc(C)c1NC(=O)C(=O)NCC1CCCN1S(=O)(=O)c1cccs1 (stereo not given)	i	i	i	i	i	i	nt	nt
COc1cc(Cl)ccc1NC(=S)N(CCCN1CCOCC1)Cc1cn(C)c2ccccc12	i	i	i	i	i	55	i	nt
Cc1ccc(CNC(=O)Cc2csc(Nc3nc(=S)[nH]c4ccccc34)n2)cc1	i	i	nt	i	nt	57.3	42.5	101.5
O=c1c(-c2n[nH]c(=S)o2)cccn1Cc1ccccc1	i	i	i	i	i	i	nt	nt
c1ccc(-n2ncc3c(N4CCCCC4)ncnc32)cc1	i	i	i	i	i	50.8	53.5	160.1
COc1ccc(/C=C2\SC(=Nc3ccccc3)NC2=O)cc1	i	i	nt	i	nt	i	nt	nt
Cc1cc(Br)ccc1NC(=O)CN1C(=S)NC(C)(C)CC1C (stereo not given)	i	i	i	i	i	i	nt	nt
COC(=O)c1nn(-c2ccccc2)c(Cl)c1/C=N/O	i	i	i	i	i	i	nt	nt
Clc1ncnc2scc(-c3ccc(Br)cc3)c12	i	i	i	i	i	i	nt	nt
CC(=O)N1CCc2c(sc(NC(=O)CCS(=O)(=O)c3ccc(C)cc3)c2C#N)C1	i	i	i	i	i	52	41	78
CCn1cc(C(=O)NCCCN2CC(C)CC(C)C2)c(=O)c2cc(S(=O)(=O)N(C)C3CCCCC3)ccc21 (stereo not given)	i	i	i	i	i	52	i	60
Cc1ccc(/C=N/NC(=O)c2c(C)nc3ccc(Br)cn23)cc1	i	i	i	i	i	50	55	53
Cn1ncc2c(Nc3ccc(-c4ccccc4)cc3)ncnc21	i	i	i	i	i	76	48	73
Clc1ccc(CN(Cc2ccccc2)C(c2cccs2)c2nnnn2C2CCCC2)cc1 (stereo not given)	i	i	i	i	i	i	nt	nt
COc1ccc(NC(=O)CSc2nc3ccc(Nc4nc(N5CCOCC5)nc(N5CCOCC5)n4)cc3s2)cc1	nt	i	i	i	i	85.1	49.4	36.7
O=[N+]([O-])c1ccc2nc(-c3ccncc3)[nH]c2c1	i	i	i	i	i	i	nt	nt
